From PubChem BioAssay (Tox21)
Records with an inconclusive call do not appear. The source made the active and inactive calls. Unless noted, calls follow the shape of the dose curve; as a rule, active = well fitted curve in the direction sought with a large enough effect in the repeat runs; inconclusive = weak or mixed curves; inactive = no such curve, though single readings can be large; an effect the other way counts as inactive or inconclusive.

Tests used:
[1] = Human pregnane X receptor (PXR) small molecule agonists, qHTS cell viability counter screen (AID 1346977); also: nearly all actives have a fitted effect of over 50% in size
How it was run: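 HepG2 cells stably carrying the PXR-Luc reporter are cultured with 5% charcoal-stripped FBS and treated with compounds for 24hr. CellTiter-Fluor is added at 23hr and fluorescence is read after 1hr.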

[2] = Caspase-3/7 induction in HepG2 cells by small molecules, qHTS assay (AID 1346978); also: nearly all actives have a fitted effect of over 15% in size
How it was run: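 Caspase-3/7 induction was measured by Caspase-Glo 3/7 luminescence (30 min, room temperature) after a 17 hr compound exposure of wild-type HepG2 cells seeded at 2,000 per well and pre-incubated 5 hr.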

[3] = Caspase-3/7 induction in CHO-K1 cells by small molecules, qHTS cell viability counter screen (AID 1346979); also: nearly all actives have a fitted effect of over 35% in size
How it was run: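 Seeding: 1,500 CHO-K1 cells/well. Rest: 5hr, 37C. Treatment: compounds in DMSO, 16hr. Read: CellTiter-Fluor, 1hr, fluorescence.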

[4] = Caspase-3/7 induction in CHO-K1 cells by small molecules, qHTS assay (AID 1346980); also: nearly all actives have a fitted effect of over 15% in size
How it was run: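 Luminescent Caspase-Glo 3/7 read (30min, room temperature) quantified apoptosis induction. Cells were wild-type CHO-K1, treated with compound for 17hr at 37 C and 5% CO2.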

[5] = Caspase-3/7 induction in HepG2 cells by small molecules, qHTS cell viability counter screen (AID 1346981); also: series mostly up to about 92 µM; nearly all actives have a fitted effect of over 30% in size
How it was run: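 Cell viability is measured as a cytotoxicity counter screen alongside the Caspase-Glo 3/7 readout in identical wells. Wild-type HepG2 cells are treated with test compounds for 16 hr at 37 C before CellTiter-Fluor addition and a 1-hr incubation.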

[6] = target: Nuclear receptor subfamily 1 group I member 2 (Homo sapiens) (UniProt O75469); test: Human pregnane X receptor (PXR) small molecule agonists, qHTS assay (AID 1346982); also: nearly all actives have a fitted effect of over 35% in size; also: potency is read from the fitted curve at half-maximal effect
Chain of Nuclear receptor subfamily 1 group I member 2 (Homo sapiens) (O75469 whole entry, looked up): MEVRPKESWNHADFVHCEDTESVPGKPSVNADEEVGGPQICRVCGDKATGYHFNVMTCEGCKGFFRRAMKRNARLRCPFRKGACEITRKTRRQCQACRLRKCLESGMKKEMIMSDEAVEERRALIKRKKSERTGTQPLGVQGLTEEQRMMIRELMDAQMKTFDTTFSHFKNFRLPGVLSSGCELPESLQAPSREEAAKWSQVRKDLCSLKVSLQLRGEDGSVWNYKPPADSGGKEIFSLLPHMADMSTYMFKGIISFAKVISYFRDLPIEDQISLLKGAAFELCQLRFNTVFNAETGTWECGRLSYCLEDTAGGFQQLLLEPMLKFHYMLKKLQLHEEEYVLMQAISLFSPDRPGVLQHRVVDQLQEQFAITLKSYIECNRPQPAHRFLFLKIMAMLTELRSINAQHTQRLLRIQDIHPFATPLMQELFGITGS
How it was run: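 Cells: HepG2 stably carrying PXR-Luc. Medium held 5% charcoal-stripped FBS. Compounds in DMSO added after 5 hr plating, incubated 24 hr, then luminescence quantified with ONE-Glo.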

[7] = target: Cytochrome P450 2D6 (Homo sapiens) (UniProt P10635); test: Cytochrome P450 Family 2 Subfamily D Member 6 (CYP2D6) small molecule antagonists: luciferase reporter qHTS assay (AID 1671196); also: nearly all actives have a fitted effect of over 50% in size; also: potency is read from the fitted curve at half-maximal effect
Chain of Cytochrome P450 2D6 (Homo sapiens) (P10635 whole entry, looked up): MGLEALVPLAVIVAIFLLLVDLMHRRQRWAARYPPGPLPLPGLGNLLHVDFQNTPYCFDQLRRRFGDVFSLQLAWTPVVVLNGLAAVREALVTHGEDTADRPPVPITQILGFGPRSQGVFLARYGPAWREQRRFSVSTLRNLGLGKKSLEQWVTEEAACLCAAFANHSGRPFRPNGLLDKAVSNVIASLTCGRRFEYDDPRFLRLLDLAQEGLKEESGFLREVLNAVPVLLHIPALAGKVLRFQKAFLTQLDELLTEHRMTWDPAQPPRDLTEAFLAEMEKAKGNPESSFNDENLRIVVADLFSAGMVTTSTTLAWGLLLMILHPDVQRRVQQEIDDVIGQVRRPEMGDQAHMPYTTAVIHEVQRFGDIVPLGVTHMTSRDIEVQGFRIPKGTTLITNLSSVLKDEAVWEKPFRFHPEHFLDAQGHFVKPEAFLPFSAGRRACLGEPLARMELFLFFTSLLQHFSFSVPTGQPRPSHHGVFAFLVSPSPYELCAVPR
How it was run: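 Enzyme and proluciferin substrate were first combined with test chemical for 10 min at room temperature. Adding NADPH regeneration solution started a 1 h reaction, stopped with luciferin detection reagent and read by luminescence 20 min later.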

[8] = target: Cytochrome P450 2C19 (Homo sapiens) (UniProt P33261); test: Cytochrome P450 Family 2 Subfamily C Member 19 (CYP2C19) small molecule antagonists: luciferase reporter qHTS assay (AID 1671197); also: nearly all actives have a fitted effect of over 65% in size; also: potency is read from the fitted curve at half-maximal effect
Chain of Cytochrome P450 2C19 (Homo sapiens) (P33261 whole entry, looked up): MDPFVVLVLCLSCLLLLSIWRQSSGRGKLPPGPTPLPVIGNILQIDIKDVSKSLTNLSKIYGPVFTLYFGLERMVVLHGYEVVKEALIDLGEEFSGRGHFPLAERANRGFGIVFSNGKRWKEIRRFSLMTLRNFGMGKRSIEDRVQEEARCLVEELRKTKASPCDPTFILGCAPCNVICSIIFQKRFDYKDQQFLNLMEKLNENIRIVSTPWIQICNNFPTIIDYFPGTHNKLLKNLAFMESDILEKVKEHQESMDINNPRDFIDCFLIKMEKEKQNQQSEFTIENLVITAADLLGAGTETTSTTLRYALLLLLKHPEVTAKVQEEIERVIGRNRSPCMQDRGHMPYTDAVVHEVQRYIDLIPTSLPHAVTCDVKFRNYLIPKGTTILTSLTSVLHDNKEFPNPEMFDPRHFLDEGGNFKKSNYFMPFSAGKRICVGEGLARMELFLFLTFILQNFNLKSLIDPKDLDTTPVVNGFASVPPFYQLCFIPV
How it was run: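 Enzyme-substrate mix with proluciferin substrate (P450-Glo CYP2C19 system) preincubated with compounds 10 min at room temperature; NADPH regeneration solution added, 37C for 1 h; detection reagent stops reaction, luminescence read after 20 min. Ketoconazole positive control.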

[9] = target: Cytochrome P450 1A2 (Homo sapiens) (UniProt P05177); test: Cytochrome P450 Family 1 Subfamily A Member 2 (CYP1A2) small molecule antagonists: luciferase reporter qHTS assay (AID 1671199); also: nearly all actives have a fitted effect of over 50% in size; also: potency is read from the fitted curve at half-maximal effect
Chain of Cytochrome P450 1A2 (Homo sapiens) (P05177 whole entry, looked up): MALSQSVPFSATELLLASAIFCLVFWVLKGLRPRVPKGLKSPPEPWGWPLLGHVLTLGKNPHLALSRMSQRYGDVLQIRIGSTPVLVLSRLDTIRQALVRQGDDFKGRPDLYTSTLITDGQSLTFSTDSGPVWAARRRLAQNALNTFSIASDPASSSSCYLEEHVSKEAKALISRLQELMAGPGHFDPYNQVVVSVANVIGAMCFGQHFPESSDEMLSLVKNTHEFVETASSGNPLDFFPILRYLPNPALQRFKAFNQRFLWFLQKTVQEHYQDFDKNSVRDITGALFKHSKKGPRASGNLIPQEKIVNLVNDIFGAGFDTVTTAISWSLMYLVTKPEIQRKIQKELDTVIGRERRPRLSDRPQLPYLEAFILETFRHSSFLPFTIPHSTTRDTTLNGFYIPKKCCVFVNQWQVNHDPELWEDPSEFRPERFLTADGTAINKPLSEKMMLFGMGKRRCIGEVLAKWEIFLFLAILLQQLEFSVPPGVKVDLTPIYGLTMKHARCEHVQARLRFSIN
How it was run: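 Compounds were incubated with CYP1A2 and a luminogenic proluciferin substrate for 10 min at room temperature before the reaction was started with NADPH regeneration solution. After 1 h, detection reagent was added and light output, proportional to CYP activity, was recorded.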

[10] = target: Voltage-gated inwardly rectifying potassium channel KCNH2 (Homo sapiens) (UniProt Q12809); test: Human Ether-a-go-go-Related Gene (hERG) channel small molecule antagonists: fluorescence cell-based qHTS assay (AID 1671200);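 also: hERG-expressing U2OS cells given a thallium stimulus after FluxOR II dye loading; series mostly up to about 77 µM; nearly all actives have a fitted effect of over 50% in size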
Chain of Voltage-gated inwardly rectifying potassium channel KCNH2 (Homo sapiens) (Q12809 whole entry, looked up): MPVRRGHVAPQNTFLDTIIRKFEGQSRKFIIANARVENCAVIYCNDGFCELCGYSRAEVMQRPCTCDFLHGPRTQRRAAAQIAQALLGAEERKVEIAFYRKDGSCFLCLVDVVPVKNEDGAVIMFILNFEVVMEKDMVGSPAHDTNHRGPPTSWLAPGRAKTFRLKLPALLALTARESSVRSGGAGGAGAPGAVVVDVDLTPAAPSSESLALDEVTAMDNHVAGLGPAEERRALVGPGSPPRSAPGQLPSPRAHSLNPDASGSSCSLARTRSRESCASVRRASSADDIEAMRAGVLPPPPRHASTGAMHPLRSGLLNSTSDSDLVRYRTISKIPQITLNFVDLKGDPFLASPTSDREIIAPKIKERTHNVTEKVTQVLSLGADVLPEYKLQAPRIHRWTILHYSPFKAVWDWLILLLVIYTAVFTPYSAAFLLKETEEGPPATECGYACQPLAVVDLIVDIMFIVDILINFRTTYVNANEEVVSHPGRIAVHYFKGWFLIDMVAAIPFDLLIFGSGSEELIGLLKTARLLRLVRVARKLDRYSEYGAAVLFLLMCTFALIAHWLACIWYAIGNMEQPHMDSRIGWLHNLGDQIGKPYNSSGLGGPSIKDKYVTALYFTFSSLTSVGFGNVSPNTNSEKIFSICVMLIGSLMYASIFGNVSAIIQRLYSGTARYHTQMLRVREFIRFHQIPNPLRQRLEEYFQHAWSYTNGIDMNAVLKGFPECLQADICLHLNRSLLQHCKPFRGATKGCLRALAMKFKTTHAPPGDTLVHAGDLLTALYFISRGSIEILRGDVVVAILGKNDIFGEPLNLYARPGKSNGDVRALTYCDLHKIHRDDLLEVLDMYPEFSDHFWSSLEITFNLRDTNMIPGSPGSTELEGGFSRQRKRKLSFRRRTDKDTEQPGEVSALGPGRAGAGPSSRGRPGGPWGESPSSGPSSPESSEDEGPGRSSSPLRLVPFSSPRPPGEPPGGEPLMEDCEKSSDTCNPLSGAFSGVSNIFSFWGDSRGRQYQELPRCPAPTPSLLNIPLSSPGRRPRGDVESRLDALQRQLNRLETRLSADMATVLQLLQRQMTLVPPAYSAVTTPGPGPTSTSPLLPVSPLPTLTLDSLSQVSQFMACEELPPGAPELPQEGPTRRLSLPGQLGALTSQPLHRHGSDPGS
How it was run: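 First, 1000 cells per well are seeded and cultured overnight at 37 C. Next, FluxOR II dye is loaded for 1 h at room temperature, protected from light. After 10 more minutes, stimulus is added and fluorescence is read.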

[11] = target: Cytochrome P450 3A4 (Homo sapiens) (UniProt P08684); test: Cytochrome P450 Family 3 Subfamily A Member 4 (CYP3A4) small molecule antagonists: luciferase reporter qHTS assay (AID 1671201)
Chain of Cytochrome P450 3A4 (Homo sapiens) (P08684 whole entry, looked up): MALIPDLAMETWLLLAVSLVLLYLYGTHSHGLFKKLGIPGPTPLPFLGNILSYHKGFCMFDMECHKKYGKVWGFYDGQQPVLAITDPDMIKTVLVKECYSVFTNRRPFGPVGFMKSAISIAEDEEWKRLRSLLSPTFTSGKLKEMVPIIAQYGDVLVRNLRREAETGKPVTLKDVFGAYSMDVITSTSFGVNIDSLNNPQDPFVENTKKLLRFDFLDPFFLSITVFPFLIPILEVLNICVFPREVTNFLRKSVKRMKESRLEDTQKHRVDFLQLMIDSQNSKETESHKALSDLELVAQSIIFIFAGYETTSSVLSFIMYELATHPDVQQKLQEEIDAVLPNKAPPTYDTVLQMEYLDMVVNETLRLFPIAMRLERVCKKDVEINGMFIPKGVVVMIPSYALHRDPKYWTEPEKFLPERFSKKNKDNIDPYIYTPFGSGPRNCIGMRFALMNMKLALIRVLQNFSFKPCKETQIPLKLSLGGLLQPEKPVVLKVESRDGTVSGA
How it was run: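 Enzyme and proluciferin substrate are mixed with test chemicals for 10 min, then NADPH regeneration system drives turnover for 1 h at room temperature. A detection reagent halts the reaction; luminescence after 20 min gives relative activity.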

[12] = target: Nuclear receptor subfamily 1 group I member 2 (Rattus norvegicus) (UniProt Q9R1A7); test: Rat pregnane X receptor (rPXR) activation by small molecules, qHTS assay (AID 1346983); details: rPXR luciferase reporter cells, One-Glo luminescence, 24 h; max activation: active compounds read high; also: nearly all actives have a fitted effect of over 20% in size
Chain of Nuclear receptor subfamily 1 group I member 2 (Rattus norvegicus) (Q9R1A7 whole entry, looked up): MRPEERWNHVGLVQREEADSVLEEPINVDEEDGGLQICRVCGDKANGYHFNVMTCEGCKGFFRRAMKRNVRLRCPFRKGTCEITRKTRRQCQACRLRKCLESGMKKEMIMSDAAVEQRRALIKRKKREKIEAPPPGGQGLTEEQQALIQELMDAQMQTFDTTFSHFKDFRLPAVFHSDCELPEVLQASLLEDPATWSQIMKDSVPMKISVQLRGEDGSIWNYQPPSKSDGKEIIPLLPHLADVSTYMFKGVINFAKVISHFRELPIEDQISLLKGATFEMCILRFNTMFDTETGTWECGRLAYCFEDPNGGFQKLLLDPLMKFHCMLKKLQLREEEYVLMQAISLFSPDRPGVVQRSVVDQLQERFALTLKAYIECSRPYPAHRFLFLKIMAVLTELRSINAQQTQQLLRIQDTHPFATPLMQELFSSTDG
How it was run: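 Luminescent readout (One-Glo luciferase, 30 min room temperature) followed 24 hr compound treatment at 37 C of rPXR cells plated 2,000 per well and preincubated 5hr; qHTS format with compounds delivered in DMSO.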

[13] = target: Nuclear receptor subfamily 1 group I member 2 (Homo sapiens) (UniProt O75469); test: CYP3A4 induction through human pregnane X receptor (PXR) by small molecules, qHTS assay (AID 1346984); also: nearly all actives have a fitted effect of over 40% in size
How it was run: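 Quantitative HTS in DPX-2 cells, i.e. HepG2 transfected with PXR response element and CYP3A4-promoter luciferase. Compounds in DMSO incubated 24hr at 37C; then P450-Glo CYP3A4 substrate, 3uM final, 3hr; One-Glo luminescence.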

[14] = target: Nuclear receptor subfamily 1 group I member 2 (Homo sapiens) (UniProt O75469); test: Human pregnane X receptor (PXR) activation by small molecules, qHTS assay (AID 1346985); also: nearly all actives have a fitted effect of over 40% in size
How it was run: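 DPX-2 cells (HepG2 co-transfected with a PXR response element and a CYP3A4-promoter luciferase construct) were seeded at 2,000 per well, rested 5 hr at 37C, then exposed to DMSO-dissolved compounds for 24 hr. Activation was read as luciferase luminescence.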

[15] = target: Cytochrome P450 2C9 (Homo sapiens) (UniProt P11712); test: Cytochrome P450 Family 2 Subfamily C Member 9 (CYP2C9) small molecule antagonists: luciferase reporter qHTS assay (AID 1671198)
Chain of Cytochrome P450 2C9 (Homo sapiens) (P11712 whole entry, looked up): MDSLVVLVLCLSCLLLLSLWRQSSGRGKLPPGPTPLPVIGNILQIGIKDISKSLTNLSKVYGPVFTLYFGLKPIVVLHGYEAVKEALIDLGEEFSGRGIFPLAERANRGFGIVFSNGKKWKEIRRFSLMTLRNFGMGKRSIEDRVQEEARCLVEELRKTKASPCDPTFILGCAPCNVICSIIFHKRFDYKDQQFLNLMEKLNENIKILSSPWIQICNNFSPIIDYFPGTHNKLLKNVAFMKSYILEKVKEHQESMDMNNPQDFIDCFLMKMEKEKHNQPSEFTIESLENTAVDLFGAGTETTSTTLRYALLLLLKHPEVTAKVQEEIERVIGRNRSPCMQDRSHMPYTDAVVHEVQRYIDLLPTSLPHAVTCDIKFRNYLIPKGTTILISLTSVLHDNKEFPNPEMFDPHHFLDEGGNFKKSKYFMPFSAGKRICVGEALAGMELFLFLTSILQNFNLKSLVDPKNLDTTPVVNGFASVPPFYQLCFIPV
How it was run: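 Enzyme-substrate mix preincubated with compound 10 min at room temperature; reaction started with NADPH regeneration solution, 1 h 37C. Luminescent luciferin product read after 20 min detection reagent.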

[16] = target: Thyrotropin-releasing hormone receptor (Homo sapiens) (UniProt P34981); test: qHTS assay to identify small molecule agonists of the thyrotropin-releasing hormone receptor (TRHR) signaling pathway (AID 1346891; calls by dose curve;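 also: HEK293 cells expressing TRHR with calcium dye readout; series mostly up to about 58 µM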)
Chain of Thyrotropin-releasing hormone receptor (Homo sapiens) (P34981 whole entry, looked up): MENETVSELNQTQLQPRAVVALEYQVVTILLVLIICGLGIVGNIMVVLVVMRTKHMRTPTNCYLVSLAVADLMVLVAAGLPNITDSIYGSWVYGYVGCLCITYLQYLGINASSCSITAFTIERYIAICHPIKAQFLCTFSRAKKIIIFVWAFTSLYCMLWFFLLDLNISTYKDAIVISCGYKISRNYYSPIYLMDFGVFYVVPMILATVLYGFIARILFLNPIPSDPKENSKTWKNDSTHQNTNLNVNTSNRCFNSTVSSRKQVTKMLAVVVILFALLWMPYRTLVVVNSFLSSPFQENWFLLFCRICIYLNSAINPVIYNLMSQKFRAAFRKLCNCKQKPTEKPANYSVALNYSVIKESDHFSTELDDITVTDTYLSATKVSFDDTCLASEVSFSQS
How it was run: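 Kinetic fluorescence (3 min, 1 s intervals) reported intracellular calcium after compound transfer onto TRHR-Hek293 cells pre-loaded with dye for 2 h at 37 °C.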
% is scaled to controls: 0 for no effect and ±100 for the full control effect.

Nc1cc(N)cc(C(=O)O)c1
inactive: Potency [1] | outcome [2] | Potency [3] | outcome [4] | outcome [5] | Potency [9] | Potency [10] | Potency [11]
active: Potency [6] 34.4 µM | Potency [7] 35.6 µM | Potency [8] 79.6 µM

Cc1cc(C)cc(OCC2CNC(=O)O2)c1 (configuration not stated)
inactive: Potency [1] | outcome [2] | Potency [3] | outcome [4] | outcome [5] | Potency [6] | max activation [12] -2.51% | Potency [13] | Potency [14] | Potency [7] | Potency [8] | Potency [15] | Potency [10] | Potency [11]

CSc1ccc(C=O)cc1
inactive: Potency [1] | outcome [2] | Potency [3] | outcome [4] | outcome [5] | Potency [6] | Potency [7] | Potency [10] | Potency [11]

CCCC(C)CO (configuration not stated)
inactive: Potency [1] | outcome [2] | Potency [3] | outcome [4] | outcome [5] | Potency [6] | Potency [8] | Potency [10] | Potency [11]
active: Potency [7] 79.7 µM | Potency [9] 35.6 µM

CC(=O)N[C@@H](CCC(N)=O)C(=O)O
inactive: outcome [16] | outcome [2] | Potency [3] | outcome [4] | outcome [5] | Potency [6] | Potency [7] | Potency [15] | Potency [9] | Potency [10] | Potency [11]

COC(C(=O)O)c1ccccc1 (configuration not stated)
inactive: Potency [1] | outcome [2] | Potency [3] | outcome [4] | outcome [5] | Potency [6] | Potency [8] | Potency [15] | Potency [9] | Potency [10] | Potency [11]

OC/C=C/c1ccccc1
inactive: Potency [1] | outcome [2] | Potency [3] | outcome [4] | outcome [5] | Potency [6] | max activation [12] -5.54% | Potency [13] | Potency [14] | Potency [10] | Potency [11]
active: Potency [7] 59 µM

COC(=O)c1ccc(C(=O)OC)c(C(=O)OC)c1
active: Potency [9] 7.96 µM
inactive: Potency [1] | outcome [2] | Potency [3] | outcome [4] | outcome [5] | Potency [6] | Potency [7] | Potency [10] | Potency [11]

O=C(O)C(O)[C@H](O)[C@@H](O)[C@H](O)[C@H](O)CO (some centres not stated)
active: Potency [7] 64 µM | Potency [8] 40.4 µM | Potency [9] 40.4 µM
inactive: Potency [1] | outcome [2] | Potency [3] | outcome [4] | outcome [5] | Potency [6] | Potency [10] | Potency [11]

Fc1ccccc1-c1ccccc1
active: Potency [9] 40.8 µM
inactive: Potency [1] | outcome [2] | Potency [3] | outcome [4] | outcome [5] | Potency [6] | Potency [7] | Potency [8] | Potency [15] | Potency [10] | Potency [11]
